# Reference: PubChem BioAssay
# Unmarked numbers belong to inactive results. The source made the active and inactive calls. Rule as the data show it, unless noted: active = inhibition above about 36%; inactive = the rest.
# Experiments:
# [1] = tested on: transactivating tegument protein VP16 (Human herpesvirus 1); experiment: VP16 transactivation reporter inhibitors, counter-screen for SRC2 inhibitor project, cell-based, luminescence, single concentration (AID 652007); settings: cell-based VP16 transactivation luciferase reporter, at 8.9 µM, active compounds read high
# [2] = target: Nuclear receptor coactivator 2 (Homo sapiens) (UniProt Q15596); experiment: SRC2 coactivator transcriptional activity inhibitors, confirmation, cell-based, luminescence, HEK293, triplicate (AID 652008;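 active = mean inhibition above 46.5%, the solvent-only control mean plus 3 SD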;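 also: 0% = DMSO-treated cells and 100% = Gossypol at 36 µM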); settings: HEK293 GAL4-SRC2 luciferase reporter, at 8.9 µM, active compounds read high
# Nuclear receptor coactivator 2 (Homo sapiens), sequence (Q15596 whole entry, looked up, the tested form may be a part): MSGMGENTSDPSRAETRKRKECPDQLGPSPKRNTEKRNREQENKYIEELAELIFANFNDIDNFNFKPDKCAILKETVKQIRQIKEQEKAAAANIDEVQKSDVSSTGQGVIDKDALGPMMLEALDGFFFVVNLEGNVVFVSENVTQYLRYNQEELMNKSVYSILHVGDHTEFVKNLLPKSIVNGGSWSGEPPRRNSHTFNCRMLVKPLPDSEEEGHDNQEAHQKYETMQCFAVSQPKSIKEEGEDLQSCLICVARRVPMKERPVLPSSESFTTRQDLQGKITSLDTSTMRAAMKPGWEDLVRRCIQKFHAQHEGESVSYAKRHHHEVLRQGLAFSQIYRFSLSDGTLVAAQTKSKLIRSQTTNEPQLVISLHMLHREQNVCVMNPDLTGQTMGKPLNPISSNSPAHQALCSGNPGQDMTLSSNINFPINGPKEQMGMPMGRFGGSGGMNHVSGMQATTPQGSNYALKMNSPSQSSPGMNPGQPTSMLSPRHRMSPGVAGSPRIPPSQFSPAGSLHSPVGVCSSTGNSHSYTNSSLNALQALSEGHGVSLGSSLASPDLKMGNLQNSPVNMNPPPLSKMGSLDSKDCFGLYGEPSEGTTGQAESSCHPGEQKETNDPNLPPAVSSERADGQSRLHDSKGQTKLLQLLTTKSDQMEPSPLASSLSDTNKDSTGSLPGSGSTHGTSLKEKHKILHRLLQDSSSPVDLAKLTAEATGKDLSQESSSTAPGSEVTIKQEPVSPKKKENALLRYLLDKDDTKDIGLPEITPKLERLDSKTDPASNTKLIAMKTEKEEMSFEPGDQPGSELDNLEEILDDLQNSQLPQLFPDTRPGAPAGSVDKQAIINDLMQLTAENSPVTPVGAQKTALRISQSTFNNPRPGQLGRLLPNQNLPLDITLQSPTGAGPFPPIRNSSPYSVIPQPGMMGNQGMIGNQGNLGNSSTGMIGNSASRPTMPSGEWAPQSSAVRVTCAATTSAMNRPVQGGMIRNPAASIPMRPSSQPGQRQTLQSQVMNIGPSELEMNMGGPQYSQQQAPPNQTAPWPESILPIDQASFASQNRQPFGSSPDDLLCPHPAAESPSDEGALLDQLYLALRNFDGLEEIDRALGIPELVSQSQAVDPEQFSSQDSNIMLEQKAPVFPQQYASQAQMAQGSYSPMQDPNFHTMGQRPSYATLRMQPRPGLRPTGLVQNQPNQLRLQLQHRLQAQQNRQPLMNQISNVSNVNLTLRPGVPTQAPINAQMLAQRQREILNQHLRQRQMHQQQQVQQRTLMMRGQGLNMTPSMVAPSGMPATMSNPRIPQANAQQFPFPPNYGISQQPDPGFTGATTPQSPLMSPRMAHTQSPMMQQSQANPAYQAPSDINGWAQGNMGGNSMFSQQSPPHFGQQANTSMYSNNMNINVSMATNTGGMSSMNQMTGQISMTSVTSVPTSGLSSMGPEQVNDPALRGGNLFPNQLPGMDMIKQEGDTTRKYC
SMILES,inhibition [1],inhibition [2]
COc1ccc(OC)c(CC(=O)Nc2ccc3c(c2)c(=O)n(C)n3Cc2cccc(C(F)(F)F)c2)c1,-5.16%,-6.44%
Cc1cnc(NC(=O)COc2ccccc2Cl)s1,-10.5%,18.8%
O=C(N/N=C/c1ccc([N+](=O)[O-])s1)c1ccccc1,34.9%,24.6%
Clc1cccc(-c2nc(-c3ccccn3)no2)c1,-11%,7.62%
COCCN=C1Sc2nc3c(C)cccc3cc2CN1Cc1ccco1,-12%,4.64%
Cc1cc(C)cc(C(=O)NC(=S)Nc2ccc(-c3cc4ccccc4oc3=O)cc2)c1,-8.51%,46.7% (active)
Cc1nc2cc(-c3ccccc3)sc2c(=O)n1N,22.3%,45%
CC(=O)Nc1cc(-c2ccc(C(=O)NC3CC3)cc2)cn2c(-c3cccc(C(F)(F)F)c3)cnc12,-9.85%,-1.25%
COc1ccc(OC)c(NC(=O)CCCc2ccccc2)c1,-5.12%,-20.9%
Cc1cc(C(=O)C(C)OC(=O)c2ccc(NC(=O)CC#N)cc2)c(C)n1-c1ccccc1 (stereo unspecified),-36%,26.3%
COc1cc(OC)c2c(-c3cccc(-c4ccc(N(C)C)cc4)c3)cc(=O)oc2c1,-17.4%,27.6%
Cc1ccc(N(C(=O)c2ccc3c(c2)OCO3)C2C=CS(=O)(=O)C2)cc1C (stereo unspecified),0.8%,-17.6%
CCOC(=O)c1ccc(-c2ccc(N3C(c4ccsc4)=Cc4ccc(F)cc4C3c3c[nH]c4ccc(C#N)cc34)cc2)cc1F (stereo unspecified),-3.42%,33.6%
CCOc1ccc(NC(=O)CN(C)C(=O)c2cn(-c3ccccc3)nc2-c2cccs2)cc1OCC,-4.29%,16%
Nc1nc(-c2ccccc2)c(N=Nc2cccnc2)s1,5.71%,11.2%
Cc1cc(C)c2c3c(sc2n1)C(=O)N(c1ccccc1C)CC(=O)N3,4.42%,5.22%
CCc1nnc(NC(=O)c2nc(S(=O)(=O)Cc3ccc(C)cc3)ncc2Cl)s1,48.1% (active),58.3% (active)
CCCNC(=O)C[C@H]1C[C@H]2c3cc(NC(=O)Nc4ccc(F)cc4)ccc3O[C@H]2[C@@H](CO)O1,4.81%,-7.94%
COc1cc(OC)c(-c2c3cc(O)c(=O)cc-3oc3cc(O)c(O)cc23)cc1OC,9.48%,3.62%

SMILES,inhibition [1],inhibition [2]
Cc1cc(=O)c2ccccc2n1Cc1ccccc1,-10.6%,18.6%
Cc1cc(N2CCOCC2)c2c(N)cc(C)c(C)c2n1,-7.44%,-11.2%
O=C(NCc1cccnc1)/C(=C\c1ccc(-c2ccc(Cl)c(Cl)c2)o1)S(=O)(=O)c1ccccc1,75.3% (active),66.9% (active)
COc1cc2ncnc(NCc3ccc4c(c3)OCO4)c2cc1OC,7.59%,-5.74%
COc1cc(OC)nc(Nc2nc(C(N)Cc3ccc(F)cc3)cs2)n1 (stereo unspecified),-4.22%,-0.34%
CCc1ccc(/C=C2\SC(=S)N(CCC(=O)NC3=NCCS3)C2=O)cc1,-67.3%,75% (active)
C=C1C(=O)[C@@]23[C@H](O)C[C@@H]4C(C)(C)CC[C@H](O)[C@]4(C)[C@@H]2C[C@H](O)[C@@H]1[C@H]3O,4.46%,54% (active)
C=CC(=O)NN(C)c1ncc(C(F)(F)F)cc1Cl,15.4%,7.42%
COC(=O)C1CN(Cc2ccccc2)CCS(=O)(=O)N1Cc1cn(Cc2ccc(Cl)cc2)nn1 (stereo unspecified),-13.7%,-3.09%
CCCCCCC(=O)N(O)C1CC(=O)N(c2ccc(C)cc2)C1=O (stereo unspecified),9.6%,39.9%
Cc1ccc(-c2noc(CCCC(=O)NC3CCCC3)n2)cc1,20.1%,42.4%
Nc1ncc([N+](=O)[O-])c(Oc2ccccc2F)n1,-7%,-16.8%
CN(Cc1ccccc1F)C(=O)C1CCC(CNS(=O)(=O)c2cccc3cccnc23)CC1 (stereo unspecified),3.95%,-2.23%
CCOC(=O)C1=CCN(S(=O)(=O)c2cccc(Cl)c2)C1c1ccc(Cl)c(Cl)c1 (stereo unspecified),-7.88%,7.77%
CC(C)c1ccccc1NC(=O)COC(=O)CCN1C(=O)/C(=C\C=C\c2ccccc2)SC1=S,45.2% (active),77.6% (active)
O=C(CCCCl)NC(=S)Nc1cc(C(F)(F)F)ccc1N1CCOCC1,-12.4%,-9.88%
C=C1C(=O)[C@]23C[C@H]1CCC2[C@]1(C)CCC[C@@](C)(C(=O)O)C1C[C@@H]3O (stereo partly specified),4.96%,6.02%
Cc1ccc(NC(=O)CSc2ncnc3ccccc23)cc1S(=O)(=O)N1CCCCC1,6.85%,30%
COc1ccc(C(=O)Nc2nc3ccccc3[nH]2)cc1,-57.5%,13.5%
